# PubChem BioAssay AID624417 (National Center for Advancing Translational Sciences (NCATS), 2012)
# Out of some 410,000 compounds screened, about 6,400 (1.6%) were called active. About 20% were inconclusive and are not listed. Calls come from the whole dose curve; as a rule, active = well fitted inhibition curve with a large enough effect; inconclusive = small, poorly fitted or top-dose-only effect; inactive = no such curve, though single readings can be large or run the other way. The sample as a whole holds a higher share of actives than the screen did.
# Target: Glucagon-like peptide 1 receptor (Homo sapiens) (UniProt P43220)
# Assay: qHTS of GLP-1 Receptor Inverse Agonists (Inhibition Mode); note: nearly all actives have a fitted effect of over 55% in size
# Conditions: HEK293 GLP-1R CRE-luciferase, luminescence, 24 h; series mostly up to 38.3 µM; activity change, negative = inhibition: at the top concentration
# Text: The overall goal of this project was to develop a novel assay for discovering small molecule ligands for class B1 G protein-coupled receptors (GPCRs). Very few agonists (or inverse agonists in inhibition mode) with generally weak activity for this entire group of physiologically important receptors are known to date. To establish proof-of-principle that this critical bottleneck can be overcome with a suitable screening approach, our studies focused on the class B1 receptor for glucagon-like peptide-1 (GLP-1R), a potential therapeutic target for diabetes and neurodegenerative disease. The assay was developed using a cell-based functional readout. Toward this goal, stably transfected HEK293 cell clones were established that co-express (i) a cAMP-responsive luciferase reporter gene, and (ii) constitutively active GLP-1R that upon ligand interaction inhibit (inverse agonists) the luciferase activity. In addition, two control cell lines were developed: (i) one that express only the cAMP-responsive reporter gene to enable initial exclusion of GLP-1R independent effects of candidate probes; and (ii) one with the reported gene cloned with another constitutively active orphan receptor GPR119 to enable exclusion of GLP-1R independent inhibitor effects of candidate inverse agonists. To that end, this assay was optimized for 1536-well format and screened against the MLSMR. […] NIH Molecular Libraries Probe Production Network [MLPCN] NIH Chemical Genomics Center [NCGC] Grant: NS064851 PI Name: Martin Beinborn, Tufts Medical Center
# Six ul of cell suspension (200 cells/uL in DMEM + 10% Nu serum + 1% pen-strep) is dispensed in a white solid 1536-well plate. The plates are incubated for 12 hours at 37 deg C at 5% CO2 followed by addition of 23 nL compounds. After 24 hr incubation at 37 deg C and 5% CO2, 3 uL of luciferase assay detection reagent is added. A luminescence read is obtained on the PerkinElmer Viewlux after 12 min incubation at room temperature.
# % is set by controls: 0 for no effect and ±100 for the full control effect; potency is the fitted concentration of half-maximal effect.
# Sequence of Glucagon-like peptide 1 receptor (Homo sapiens) (P43220 whole entry, looked up): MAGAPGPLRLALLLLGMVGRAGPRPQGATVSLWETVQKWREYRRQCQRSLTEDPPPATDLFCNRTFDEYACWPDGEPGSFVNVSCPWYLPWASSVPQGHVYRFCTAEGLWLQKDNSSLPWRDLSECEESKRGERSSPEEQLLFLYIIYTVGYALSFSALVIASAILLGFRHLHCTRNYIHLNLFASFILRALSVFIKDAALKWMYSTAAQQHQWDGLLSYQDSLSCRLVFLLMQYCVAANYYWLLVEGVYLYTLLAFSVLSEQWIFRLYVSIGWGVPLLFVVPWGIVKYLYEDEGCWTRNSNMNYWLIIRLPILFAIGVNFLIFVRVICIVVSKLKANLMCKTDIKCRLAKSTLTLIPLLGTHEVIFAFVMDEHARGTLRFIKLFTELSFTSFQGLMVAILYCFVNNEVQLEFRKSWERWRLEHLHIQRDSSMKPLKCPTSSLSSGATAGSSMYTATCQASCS
SMILES,"activity change, negative = inhibition",Potency
CC1C(=O)OC2CCN3CC=C(COC(=O)C(C)(O)C1(C)O)C23 (stereo unspecified),-20% (inactive),–
CC(=O)c1ccc(-c2ccc(Cn3c(C)nc4cc(N)c(C)nc43)cc2)cc1,"52.8% [at 38.3 µM, GLP-1R form is constitutively active] (inactive)",–
CSCCC(c1nnnn1C(C)(C)C)N1CCC(n2c(=O)[nH]c3ccccc32)CC1 (stereo unspecified),8.28% (inactive),–
CC1CC=CCC12C(=O)NC(=S)NC2=O (stereo unspecified),2.41% (inactive),–
COC1C(O)C(C)OC(OC2CCC3(C=O)C(CCC4C3CCC3(C)C(C5=CC(=O)OC5)CCC43O)C2)C1O (stereo unspecified),-95.1% (inactive),–
O=C(C1CCN(S(=O)(=O)c2ccc(Br)s2)CC1)N1CCN(c2ccccc2)CC1,"15.4% [at 38.3 µM, GLP-1R form is constitutively active] (inactive)",–
COC1=CC=C2[C@H]3Cc4ccc(OC)c5c4[C@@]2(CCN3C)C1O5 (stereo partly specified),0.902% (inactive),–
S=C(NCCc1ccccc1)N1Cc2cc(N3CCOCC3)ccc2-n2nncc2C1,19.2% (inactive),–
CC1CNCCN1c1ccc(Cl)cc1 (stereo unspecified),-15.4% (inactive),–
COc1ccc(C2CC(c3cccs3)=NN2c2nc(C)c(C(C)=O)s2)cc1OC (stereo unspecified),"20.9% [at 38.3 µM, GLP-1R form is constitutively active] (inactive)",–
CC(=O)NCC1=C(c2ccc3ccccc3c2)C[C@@H]2CC[C@H]1N2Cc1ccco1,-25.4% (inactive),–
COc1cc(C(=O)N2Cc3ccc(Br)cc3-n3nncc3C2)cc(OC)c1OC,29.4% (inactive),–
O=C1NC(=O)C(CCOc2ccccc2)(CCc2ccccc2)C(=O)N1,-13% (inactive),–
CCOc1ccc(CC(=O)NCCc2csc3nc(-c4ccccc4F)nn23)cc1,"53.9% [at 38.3 µM, GLP-1R form is constitutively active] (inactive)",–
CC(C)CN1Cc2cc(N3CCCCC3)ccc2-n2nncc2C1,4.71% (inactive),–
O=c1c2ccccc2[nH]c(=S)n1-c1cccc(Cl)c1,-3.22% (inactive),–
O=Cc1cn(Cc2ccc(F)cc2Cl)c2ccccc12,–,10 µM (active)
C[C@]12CCC3C(CC[C@H]4[C@H](O)[C@H](O)CC[C@]34C)C1CC[C@@H]2O (stereo partly specified),31.4% (inactive),–
CCOC(=O)[C@]12Cc3ccccc3[C@H]1N(C1CCCCC1)C(=O)c1cc(OC)ccc12,–,5.62 µM (active)
COc1cccc(-c2nc3ccc(N4CCN(C)CC4)cc3[nH]2)c1,–,1.12 µM (active)
COC(=O)C1=C(c2ccc(OCc3ccccc3)cc2)C[C@@H]2CC[C@H]1N2C(=O)NCc1cccc(F)c1,–,4.47 µM (active)
